# The full list was thinned out, with hits kept by preference.
# ST2 inh – IL1RL1 inhibition | AlphaLISA ST2-Fc/biotin-IL-33 interaction, 1 h | actives 2.3% (n = 78,000) | inhibition, % for hits at 17 µM; in the data active = inhibition above about 30%
# Target sequence (Q01638 whole entry, looked up): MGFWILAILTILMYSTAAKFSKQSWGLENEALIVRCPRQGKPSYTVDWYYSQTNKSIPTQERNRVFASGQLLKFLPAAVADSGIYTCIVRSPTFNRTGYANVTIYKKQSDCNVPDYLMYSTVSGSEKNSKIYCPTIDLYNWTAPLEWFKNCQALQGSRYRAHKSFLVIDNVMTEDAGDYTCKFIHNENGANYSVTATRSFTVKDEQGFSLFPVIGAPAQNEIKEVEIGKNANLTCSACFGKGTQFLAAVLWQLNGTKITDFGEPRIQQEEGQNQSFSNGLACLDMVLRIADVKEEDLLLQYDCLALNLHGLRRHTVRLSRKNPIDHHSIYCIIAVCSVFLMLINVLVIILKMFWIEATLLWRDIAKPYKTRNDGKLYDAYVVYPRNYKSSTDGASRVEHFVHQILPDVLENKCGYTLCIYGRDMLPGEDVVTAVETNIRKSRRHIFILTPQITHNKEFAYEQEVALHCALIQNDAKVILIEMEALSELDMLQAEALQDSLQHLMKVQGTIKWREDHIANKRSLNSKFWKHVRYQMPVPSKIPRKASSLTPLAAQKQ
# * hit, by the source's call; i = inactive; ! = not confirmed by another sample.
SMILES,ST2 inh
Cc1nc(N2CCCCC2)c2c(C)c(C(=O)O)sc2n1,i
c1ccc(N2CCN(Cc3ccco3)CC2)cc1,i
CCc1cc2c(=O)c(Oc3ccccc3)coc2cc1O,i
O=C(c1cn(CCN2CCCCC2)nn1)N1CCC(C(O)c2cccs2)CC1 (stereo not drawn),i
CC(NC(=O)CN1C(=O)/C(=C\c2cccc(Cl)c2)Sc2ccccc21)c1ccccc1 (stereo not drawn),i
CC[C@H]1CN(S(=O)(=O)c2ccc(OC)cc2)CC[C@H]1CC(=O)NCc1ccccc1,i
CN1CCC2(CCC1=O)CCN(c1nccc(C(F)(F)F)n1)CC2,i
Cc1cccc(NC(=O)c2cc3c([nH]c4ccccc43)c(C)n2)c1C,i
COc1ccc(C2SCCN2S(=O)(=O)c2ccc3cccc4c3c2CC4)cc1 (stereo not drawn),i
COc1cc(NC(=O)C(C)(C)Oc2ccc(Cl)cc2)c(OC)cc1Cl,i
Cc1ccc2nc(NC(=O)c3cnccn3)sc2c1,i
c1ccc2c3c(ccc2c1)OCN(c1ccc2c(c1)OCCO2)C3,i
COCC(=O)N1Cc2c(ncn2Cc2ccc(OC)cc2)C[C@H]1C(=O)OC,68.0%*
N#C/C(=C\c1ccccc1[N+](=O)[O-])c1nc(-c2ccc(Cl)cc2)cs1,31.0%*
O=C(NCC(F)(F)C(F)F)c1ccncc1,i
Cc1ccc2c(c1)N(C(C)C(=O)NC1CCCC1)C(=O)CO2 (stereo not drawn),i
C=CCOc1nc2c(c(=O)n(C)c(=O)n2C)n1C,i
O=[N+]([O-])C1=C(Nc2ccccc2)CS(=O)(=O)C1,i
Cc1cc(C)c(S(=O)(=O)N=C2C=CC(=O)c3ccccc32)c(C)c1,39.0%*
Cc1ccc(NS(=O)(=O)c2cccc3c2C(=O)c2ccccc2C3=O)c(C)c1,64.0%*
CCOc1ccc(-n2c(C)nc3c(cnn3-c3ccc(F)cc3)c2=O)cc1,i
COc1ccc(C2=Nn3c(nnc3-c3ccccc3Cl)SC2)cc1,i
O=C(C[C@@H]1CCNC[C@@H]1Cc1cc(COc2ccccc2)on1)N1CCN(c2ccccc2)CC1,42.0%*
COc1ccc(/C=C2/C(=O)N(c3ccc(Cl)c(Cl)c3)N=C2C)cc1Br,i
COc1cccc(CN2CCN(C(=O)CC(C)C)CC2)c1OC,i
SMILES,ST2 inh
O=C(CSc1nnc2c(n1)[nH]c1ccccc12)c1ccc(Cl)cc1,32.0%*
Cc1nnc(SCC(=O)Nc2ccc(Cl)cc2)s1,i
CCOc1cc(/C=C2\C(=O)NC(=O)N(c3ccccc3)C2=O)ccc1O,i
O=C(Nc1ccccc1C(=O)NCCN1CCOCC1)c1ccc(Cl)cc1Cl,i
Cc1cccc(NS(=O)(=O)c2cc([N+](=O)[O-])ccc2C)c1,i
CCCN(CCC)S(=O)(=O)c1cccc2nonc12,i
O=C(Nc1nc2ccc(Cl)cc2s1)c1ccccc1[N+](=O)[O-],i
COc1ccc2cc3cc(C(=O)NCCCN4CCCCCC4)oc3nc2c1,31.0%*!
COc1ccc(-c2cc(C(=O)Nc3cc(Br)ccc3O)no2)cc1,35.0%*
O=C(Nc1sc2c(c1C(=O)NCC1CCCO1)CCCC2)c1ccccc1Br (stereo not drawn),i
Cc1nn(C)c(C)c1CN(C(=O)c1ccc(-n2cnnc2)cc1)C(C)C,i
CCCC(=O)Nc1ccc(Nc2nc(C)cc(Nc3ccccc3)n2)cc1,31.0%*
O=C(NC1CCCN(C2CCCCCC2)C1)c1ccncc1 (stereo not drawn),i
COc1ccccc1NC(NC(=O)c1ccc(Br)cc1)C(Cl)(Cl)Cl (stereo not drawn),i
COc1ccc(C2SCCN2S(=O)(=O)c2ccc([N+](=O)[O-])cc2)cc1OC (stereo not drawn),i
O=C(Nc1ccc(F)c(Cl)c1)c1cc(-c2ccc3c(c2)OCO3)on1,i
COc1cccc(C2CCN2C(=O)CC(=O)Nc2ccc(C)cc2)c1 (stereo not drawn),31.0%*
CC12COc3ccccc3C1c1sc(=O)[nH]c1SC2 (stereo not drawn),32.0%*
Cc1nnsc1CN(C)C(=O)CCC(=O)NC1CCCC1,97.0%*
O=C(NC1CCCC1)c1ccc(Cl)cc1Cl,i
COc1ccccc1/C=C/C1=NC(=C\c2ccc(SC)cc2)/C(=O)O1,i
CC1=C(C#N)C(=O)NC(=O)/C1=C\c1ccc(-c2cc(C)c(C)cc2[N+](=O)[O-])o1,34.0%*
CCN(CC)C(=O)c1ccc2c(Cl)c3c(nc2c1)CCCC3,i
COc1ccccc1N1CCN(C(=O)c2cn(C)c(=O)c3c2c2ccccc2n3C)CC1,i
Cc1nc2c(C(=O)N(C)CCCn3cccn3)cccc2[nH]1,i
SMILES,ST2 inh
CCCOC(=O)C1=C(C)NC2=C(C(=O)C(C(=O)OC)C(C)C2)C1c1ccc(O)c(OCC)c1 (stereo not drawn),i
O=C1NN(c2cccc(Br)c2)C(=O)/C1=C\c1ccccc1,i
Cc1cccc(CSC2=NCCN2C(=O)c2ccc(S(=O)(=O)N3CCCC3)cc2)c1,i
O=C(Cc1ccccc1)N1CCN=C1SCc1ccc(Cl)cc1,i
O=C(O)c1cccc(NS(=O)(=O)c2ccccc2)c1,i
CCCCOc1ccc(C2=N/C(=C\c3ccc(N(C)C)cc3)C(=O)O2)cc1,37.0%*
Cc1ccc(NS(=O)(=O)c2ccc3c(c2)NC(=O)CC(=O)N3)cc1N(C)C,i
CC(Cn1ccnc1)NCC1(N2CCCCC2)CCCCC1 (stereo not drawn),i
O=C(O)CCCC(=O)Nc1ccc(NC(=O)c2ccco2)cc1,i
CCc1ccc(N(CC)S(=O)(=O)c2cccc3nonc23)cc1,i
O=C(O)c1ccc(NCn2nnc3ccccc32)cc1,i
Cc1cc(Nc2ccccc2)nc(Nc2ccc(NC(=O)c3ccccc3Cl)cc2)n1,i
CCCCn1cnc2c(cnn2-c2ccc(Cl)cc2)c1=O,30.0%*
O=C(Nc1nnc(N=Cc2ccco2)s1)c1cc(Cl)cc(Cl)c1,i
O=C(CCN1C(=O)c2cccc([N+](=O)[O-])c2C1=O)Nc1ccc(F)cc1,i
Cc1cc(CC(C)NC(=O)c2c(Cl)cnn2C)n[nH]1 (stereo not drawn),i
CCCN1C2OC(C3OC4C(O3)N(C)S(=O)(=O)N4C)OC2N(CCC)S1(=O)=O (stereo not drawn),i
CC(C(=O)N(C)C)N(C)Cc1cc(C(C)(C)C)ccc1O (stereo not drawn),i
Nc1ncnc(N2CCN(c3ccc(Cl)c(Cl)c3)CC2)c1[N+](=O)[O-],i
N/C(=N/OC(=O)c1ccc2c(c1)OCO2)c1ccccn1,i
CCOc1ccc(N2CC(NC(=O)Cc3cccs3)CC2=O)cc1 (stereo not drawn),i
Cc1cc(C)c(C(=O)N2CC=C(c3ccccc3)CC2)c(=O)[nH]1,i
COc1cc(C=O)cc(Cl)c1OCc1ccc(Br)cc1,i
COc1ccc(C(=O)Nc2ccc(C(C)=O)cc2)cc1,i
CC(C)c1cc(N2CCNC(C(=O)N3CCCC3)C2)nc(C(F)(F)F)n1 (stereo not drawn),i
Cc1ccc(/C=C/NC(=O)c2ccco2)cc1C,31.0%*
Cn1c(SCC(=O)c2ccc(Br)cc2)nnc1-c1cccc(N)c1,i

# From PubChem BioAssay
